Assay results published in PubChem BioAssay.
Active and inactive are the calls of the source. Unless noted, how the calls were made is not given here.

Key:
[1] = tested on: Wnt5a (protein binding on small-molecule microarray); experiment: Wnt5a binders on small-molecule microarray, primary screen, biophysical, 635/667 nm fluorescence (AID 1142); conditions: 635 nm fluorescence, higher = more signal;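 further: fluorescence read at 667 nm with signal to noise per printed feature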
[2] = cell viability in Huh7 cells, primary screen, cytotoxicity control for HCV replication inhibitor project, CellTiter-Glo luminescence, basal, 48 h (AID 1143); conditions: Huh7 HCV replicon, higher = more signal, called active from +8 up or from −8 down;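 further: Huh7 hepatoma cells carrying a hepatitis C replication reporter with no stimulus; test concentration not given here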
[3] = P. aeruginosa biofilm formation inhibitors, primary screen, PAO1 strain, BacTiter-Glo luminescence, LB-PBS (AID 1144); conditions: 12 h, higher = more signal
[4] = CREB reporter modulators without forskolin, primary screen, cell-based, PC12, CRE-LacZ reporter, unstimulated (AID 1145); conditions: no forskolin, luminescence, 4.5 h, higher = more signal, called active from +8 up or from −8 down
[5] = CREB reporter modulators under forskolin, primary screen, cell-based, PC12, CRE-LacZ reporter, forskolin-stimulated (AID 1146); conditions: luminescence, 4.5 h, higher = more signal, called active from +8 up or from −8 down;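 further: PC12 cells with 6xCRE LacZ reporter stimulated by forskolin 10 µM; beta-galactosidase reporter signal reflecting CREB driven transcription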
[6] = target: Streptavidin (Streptomyces avidinii) (UniProt P22629); experiment: streptavidin binders on small-molecule microarray, primary screen, artefact control for SMM compound annotation, biophysical, 635/667 nm fluorescence (AID 1147); conditions: streptavidin binding, higher = more signal;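 further: signal reflects streptavidin binding to arrayed compounds as a control protein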
[7] = small-molecule binders of probe aInhba, primary screen, biochemical, small-molecule microarray, 635/667 nm fluorescence (AID 1148); conditions: higher = more signal;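 further: score merges 667nm spot fluorescence with signal-to-noise for antibody binding to printed compounds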
[8] = target: Torsin-1A (Homo sapiens) (UniProt O14656); experiment: torsin A binders from cell lysate, primary screen, small-molecule microarray, wild-type, 635/667 nm (AID 1149); conditions: COS7 hTOR1A-WT lysate, 635 nm fluorescence, higher = more signal
[9] = target: Torsin-1A (Homo sapiens) (UniProt O14656); experiment: small-molecule binders of mutant TOR1A in lysate, primary screen, cell lysate, small-molecule microarray, COS7 lysate, 635/667 nm fluorescence (AID 1150); conditions: COS7 hTOR1A mutant lysate, 635 nm fluorescence, higher = more signal;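 further: score pools 667 nm emission and signal to noise measuring lysate protein binding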
[10] = tested on: Sonic hedgehog protein (Shh); experiment: small-molecule binders of Shh protein, primary screen, biochemical, small-molecule microarray, 635/667 nm fluorescence (AID 1151); conditions: small-molecule microarray binding, 635 nm fluorescence; higher = more signal;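 further: Shh protein binding to compounds spotted on small-molecule microarray slides; score combines spot fluorescence intensity with signal-to-noise across triplicate slides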
[11] = E. coli DRC41 culture turbidity changes, primary screen, E. coli filamentation inducer project, strain DRC41, OD650, 48 h (AID 1152);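 further: E. coli MC1000 strain DRC41 lacking acrAB efflux pump and sulA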; conditions: E. coli DRC41 (acrAB sulA), higher = more signal, called active from +8 up or from −8 down
[12] = small-molecule binders of probe aLefty1, primary screen, biochemical, small-molecule microarray, 635/667 nm fluorescence (AID 1153); conditions: higher = more signal;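 further: score merges spot fluorescence with signal-to-noise ratio from the scanned slide images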
[13] = PSAC antagonists in infected red cells, primary screen, cell-based, P. falciparum Indochina, OD700, 1 h (AID 1154); conditions: P. falciparum Indochina infected RBC osmotic lysis, higher = more signal, called active from +8 up or from −8 down
[14] = PSAC antagonists in infected red cells, primary screen, cell-based, P. falciparum Indochina, OD700, 2 h (AID 1155);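 further: lysis reports solute entry through the parasite surface anion channel PSAC; channel blockers reduce lysis of infected cells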; conditions: P. falciparum Indochina infected erythrocytes, osmotic lysis OD700; higher = more signal, called active from +8 up or from −8 down
[15] = osmotic lysis modulators in infected erythrocytes, primary screen, PSAC antagonist project, cell-based, P. falciparum Indochina, OD700, 3 h (AID 1156); conditions: higher = more signal, called active from +8 up or from −8 down
[16] = PSAC antagonists in infected red cells, primary screen, cell-based, P. falciparum Indochina, OD700, 18 h (AID 1157); conditions: P. falciparum Indochina infected erythrocytes, osmotic lysis OD700, 18 h; higher = more signal, called active from +8 up or from −8 down
[17] = modulators of S6 phosphorylation in cells, primary screen, cell-based, A549, cytoblot, luminescence, serum-stimulated (AID 1158); conditions: A549 phospho-S6 cytoblot, 5 h, higher = more signal;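 further: serum-stimulated A549 lung adenocarcinoma cells; signal is phosphorylated S6 detected by cytoblot immunostaining with HRP secondary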
[18] = target: NADPH oxidase 2 (Homo sapiens) (UniProt P04839); experiment: NOX2-dependent H2O2 signal modulators, primary screen, NOX inhibitor project, cell-based, HEK293-NOX2, PMA-stimulated, Amplex Red fluorescence (AID 1159); conditions: 45 min, higher = more signal, called active from +8 up or from −8 down; further: test concentration not given here
[19] = target: NADPH oxidase 4 (Homo sapiens) (UniProt Q9NPH5); experiment: NOX4-dependent H2O2 signal modulators, primary screen, NOX inhibitor project, cell-based, HEK293-NOX4, tetracycline-induced, Amplex Red fluorescence (AID 1160); conditions: 45 min, higher = more signal, called active from +8 up or from −8 down
[20] = target: NADPH oxidase 5 (Homo sapiens) (UniProt Q96PH1); experiment: NOX5-dependent H2O2 signal modulators, primary screen, NOX inhibitor project, cell-based, HEK293-NOX5, Amplex Red fluorescence (AID 1161); conditions: HEK293-NOX5, ionomycin, 45 min, higher = more signal
NADPH oxidase 5 (Homo sapiens), sequence (Q96PH1 whole entry, looked up): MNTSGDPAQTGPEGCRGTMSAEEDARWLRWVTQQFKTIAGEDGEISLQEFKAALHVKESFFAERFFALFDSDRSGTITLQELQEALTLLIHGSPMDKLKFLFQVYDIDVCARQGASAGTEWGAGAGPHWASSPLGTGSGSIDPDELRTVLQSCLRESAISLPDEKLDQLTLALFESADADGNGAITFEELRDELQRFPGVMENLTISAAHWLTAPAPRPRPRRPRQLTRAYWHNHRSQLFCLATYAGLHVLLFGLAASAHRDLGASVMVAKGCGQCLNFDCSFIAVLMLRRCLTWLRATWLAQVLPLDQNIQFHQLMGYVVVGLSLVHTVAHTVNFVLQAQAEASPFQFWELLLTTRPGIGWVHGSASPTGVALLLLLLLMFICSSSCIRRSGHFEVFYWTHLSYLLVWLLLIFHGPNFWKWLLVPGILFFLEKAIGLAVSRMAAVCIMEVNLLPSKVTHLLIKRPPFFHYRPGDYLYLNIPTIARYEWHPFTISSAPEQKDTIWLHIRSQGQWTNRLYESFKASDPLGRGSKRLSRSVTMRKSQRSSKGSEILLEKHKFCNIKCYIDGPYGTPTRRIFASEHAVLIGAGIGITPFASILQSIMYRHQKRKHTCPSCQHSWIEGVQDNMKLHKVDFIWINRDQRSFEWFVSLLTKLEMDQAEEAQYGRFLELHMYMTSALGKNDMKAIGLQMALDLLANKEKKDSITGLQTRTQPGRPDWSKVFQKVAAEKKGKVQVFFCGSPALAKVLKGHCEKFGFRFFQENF

NADPH oxidase 4 (Homo sapiens), sequence (Q9NPH5 whole entry, looked up): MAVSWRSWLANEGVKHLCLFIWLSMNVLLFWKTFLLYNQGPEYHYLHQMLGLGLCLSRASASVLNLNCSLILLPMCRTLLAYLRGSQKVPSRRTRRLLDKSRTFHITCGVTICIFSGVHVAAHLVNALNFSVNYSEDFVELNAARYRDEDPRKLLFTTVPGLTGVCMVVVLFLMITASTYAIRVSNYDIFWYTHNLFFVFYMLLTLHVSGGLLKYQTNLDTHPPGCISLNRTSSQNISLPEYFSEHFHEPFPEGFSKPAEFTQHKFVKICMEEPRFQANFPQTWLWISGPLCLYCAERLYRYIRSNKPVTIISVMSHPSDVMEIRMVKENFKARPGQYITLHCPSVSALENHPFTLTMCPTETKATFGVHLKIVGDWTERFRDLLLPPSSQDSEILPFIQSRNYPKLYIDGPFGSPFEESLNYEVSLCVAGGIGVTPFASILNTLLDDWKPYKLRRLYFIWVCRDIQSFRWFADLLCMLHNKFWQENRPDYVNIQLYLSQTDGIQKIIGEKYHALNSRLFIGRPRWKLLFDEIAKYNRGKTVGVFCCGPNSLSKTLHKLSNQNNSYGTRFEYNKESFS
Torsin-1A (Homo sapiens), sequence (O14656 whole entry, looked up): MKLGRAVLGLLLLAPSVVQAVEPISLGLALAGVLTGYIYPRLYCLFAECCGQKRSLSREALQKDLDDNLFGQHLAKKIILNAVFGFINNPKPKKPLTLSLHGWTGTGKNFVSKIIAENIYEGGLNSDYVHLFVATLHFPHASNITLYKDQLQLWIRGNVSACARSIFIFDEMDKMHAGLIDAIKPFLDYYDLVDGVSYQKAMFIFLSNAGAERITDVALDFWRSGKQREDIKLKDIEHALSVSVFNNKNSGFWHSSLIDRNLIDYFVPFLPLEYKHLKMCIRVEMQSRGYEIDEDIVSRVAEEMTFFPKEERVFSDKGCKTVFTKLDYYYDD
NADPH oxidase 2 (Homo sapiens), sequence (P04839 whole entry, looked up): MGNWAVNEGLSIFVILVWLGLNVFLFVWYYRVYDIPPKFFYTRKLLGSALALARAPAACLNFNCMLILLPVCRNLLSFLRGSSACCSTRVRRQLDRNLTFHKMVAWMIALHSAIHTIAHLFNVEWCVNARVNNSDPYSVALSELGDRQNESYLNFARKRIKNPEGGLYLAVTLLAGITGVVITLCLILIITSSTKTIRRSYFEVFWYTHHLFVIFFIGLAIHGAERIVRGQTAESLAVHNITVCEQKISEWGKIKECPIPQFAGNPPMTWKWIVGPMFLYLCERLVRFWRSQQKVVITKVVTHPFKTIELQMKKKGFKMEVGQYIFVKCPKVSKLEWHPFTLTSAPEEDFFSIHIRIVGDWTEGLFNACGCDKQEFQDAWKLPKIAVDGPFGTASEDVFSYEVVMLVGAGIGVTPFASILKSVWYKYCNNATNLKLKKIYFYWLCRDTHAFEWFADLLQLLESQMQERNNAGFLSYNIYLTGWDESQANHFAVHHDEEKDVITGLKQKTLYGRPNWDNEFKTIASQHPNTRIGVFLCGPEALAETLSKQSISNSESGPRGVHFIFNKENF
Streptavidin (Streptomyces avidinii), sequence (P22629 whole entry, looked up): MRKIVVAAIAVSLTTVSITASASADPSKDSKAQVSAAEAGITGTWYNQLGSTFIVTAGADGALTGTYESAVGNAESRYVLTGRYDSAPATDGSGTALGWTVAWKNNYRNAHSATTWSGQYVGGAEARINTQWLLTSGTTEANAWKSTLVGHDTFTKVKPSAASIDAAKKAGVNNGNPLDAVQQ

| SMILES | composite z-score [1] | z-score [2] | z-score [3] | z-score [4] | z-score [5] | composite z-score [6] | composite z-score [7] | composite z-score [8] | composite z-score [9] | composite z-score [10] | z-score [11] | composite z-score [12] | z-score [13] | z-score [14] | z-score [15] | z-score [16] | z-score [17] | z-score [18] | z-score [19] | z-score [20] |
| --- | --- | --- | --- | --- | --- | --- | --- | --- | --- | --- | --- | --- | --- | --- | --- | --- | --- | --- | --- | --- |
| [N-]=[N+]=NCc1ccccc1C[C@@]1(C(=O)NCC(O)CO)N=C(c2ccc(OCCCO)cc2)O[C@@H]1c1ccccc1N=[N+]=[N-] (stereo not given in full) | 0.63 | -3.67 (inactive) | -0.68 (inactive) | 0.209 (inactive) | -1.57 (inactive) | 1.89 | 0.475 | 0.73 | 1.07 | -0.762 | 0.458 (inactive) | 0.668 | 30.8 (active) | 28.7 (active) | 1.29 (inactive) | 7.41 (inactive) | 0.345 | -0.00841 (inactive) | 1.21 (inactive) | 0.427 |
| CC(C)C[C@@H]1NC(=O)[C@H]2C[C@@H](C(=O)NCCCCCCN(C)C)[C@@H](c3ccc(O)cc3)N2C1=O | 0.836 | -0.29 (inactive) | -0.041 (inactive) | -0.398 (inactive) | 0.425 (inactive) | 0.189 | -0.147 | 1.47 | 1.52 | 1.97 | -0.655 (inactive) | -0.0573 | 0.977 (inactive) | -0.116 (inactive) | -0.0599 (inactive) | -0.288 (inactive) | -0.384 | 0.193 (inactive) | 0.268 (inactive) | 0.0226 |
| C=C(COC)/C(=C/C[C@@H](OC(C)=O)c1ccc(CO)o1)c1cnc2ccccc2c1 | 0.387 | -0.0797 (inactive) | -1.14 (inactive) | 0.159 (inactive) | -1.6 (inactive) | 1.3 | 0.147 | 0.797 | 0.73 | 2.1 | 0.876 (inactive) | 0.233 | 4.44 (inactive) | 0.759 (inactive) | 1.56 (inactive) | 0.307 (inactive) | 0.0933 | 0.299 (inactive) | -2.98 (inactive) | -1.25 |
| CCCCN1CC=CC23O[C@@H]4C=CCOC(=O)[C@@H]4[C@H]2C(=O)N(CCCCCO)[C@@H]3C1=O (stereo not given in full) | -0.103 | 0.445 (inactive) | -1.08 (inactive) | -0.761 (inactive) | -0.645 (inactive) | -1.32 | -0.0531 | -0.915 | 1.23 | 1.07 | 0.504 (inactive) | 0.749 | 1.25 (inactive) | 0.882 (inactive) | 1.22 (inactive) | 0.529 (inactive) | 0.0401 | 0.872 (inactive) | 0.381 (inactive) | 1.37 |
| CN(C)CCCCCCNC(=O)[C@@H]1C[C@@H]2C(=O)N[C@@H](CCCCN)C(=O)N2[C@@H]1c1cccc(OCCO)c1 | 1.97 | -0.598 (inactive) | -1.19 (inactive) | -0.268 (inactive) | -0.199 (inactive) | 3.03 | 1.57 | 3.29 | 3.11 | 1.92 | -0.374 (inactive) | 2.74 | 1.59 (inactive) | -0.644 (inactive) | 0.0026 (inactive) | -2.47 (inactive) | 1.51 | 0.853 (inactive) | 0.7 (inactive) | 1.95 |
| [N-]=[N+]=Nc1ccccc1C[C@]1(C(N)=O)N=C(c2ccc(OCCCO)cc2)O[C@H]1c1ccccc1 | 0.498 | -2.27 (inactive) | -0.726 (inactive) | 1.31 (inactive) | -0.723 (inactive) | 0.665 | 0.0516 | 0.644 | -0.0736 | -1.98 | -0.444 (inactive) | 0.228 | 19.8 (active) | 3.47 (inactive) | 1.84 (inactive) | 0.936 (inactive) | 0.176 | 0.631 (inactive) | 0.247 (inactive) | -1.32 |
| CN1C(=O)C2C=CC(C(O)C3CCCCC3)N(Nc3ccc([N+](=O)[O-])cc3[N+](=O)[O-])C2C1=O (stereo not given) | 0.326 | 0.729 (inactive) | 1.17 (inactive) | 0.626 (inactive) | 1.37 (inactive) | 1.2 | -0.024 | 1.27 | 1.04 | -0.0056 | -1.06 (inactive) | 0.181 | 1.72 (inactive) | 0.519 (inactive) | -0.226 (inactive) | 0.532 (inactive) | -0.511 | -1.18 (inactive) | 0.889 (inactive) | 0.414 |
| COCCCNC(=O)C1N=C(c2ccc(OCCCO)cc2)N(c2ccccc2)O1 (stereo not given) | 0.282 | -2.78 (inactive) | 0.708 (inactive) | -0.207 (inactive) | 0.72 (inactive) | 0.51 | 0.151 | 0.777 | 0.442 | 0.264 | 0.768 (inactive) | -0.265 | 18.4 (active) | 2.14 (inactive) | 0.669 (inactive) | 0.325 (inactive) | 0.147 | -3.86 (inactive) | -0.749 (inactive) | -0.819 |
